Source: PubChem BioAssay (NCI)
The panel holds about 83,000 compounds, 20% with a hit somewhere; the sample as a whole holds those more often.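 Activity criterion: percent growth below 10, measured after cells in 96-well plates were exposed to a single compound concentration for 48 hours.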 Calls of active or inactive are those of the source.

The compounds below were run on SNB-19 CNS (assay: NCI-60 one-dose screen, 48 h (100 = growth as untreated, 0 = no growth, -100 = all killed)). Settings: 10 µM unless noted.
Procedure: Growth inhibition of the SNB-19 human tumor cell line is measured as a screen for anti-cancer activity. Cells are grown in 96 well plates and exposed to the test compound for 48 hours. Compounds are tested at a single concentration, which is 10^-5 M for most compounds. The reported endpoint is percent growth (GI% or GIPRCNT), where numbers from 0 - 100% represent growth inhibition, and numbers from -100% - 0 represent cell death. For example, a value of 40 represents 60% growth inhibition. A value of 0 means no net growth occurred over the course of the experiment. A value of -40 indicates 40% of cells at the beginning of the experiment died by the end of the experiment. A value of -100 means all cells are dead at the end of the experiment.
NCI-60 Human Tumor Cell Lines Screen was performed using the standard one-dose NCI protocol, which is described in more detail at https://dtp.cancer.gov/discovery_development/nci-60/default.htm.
Compounds with GIPRCNT values below 10 were considered active. Activity score was based on GIPRCNT using the following formula: […]
Score is 0 for GIPRCNT values of 100 or above, 50 for GIPRCNT values of 0, and 100 for GIPRCNT values of -100.
In the case of O=C(O)C1[O][Sb][O]C1C(=O)O (stereo not given), the growth is reported as 110% (inactive). CC(=O)N(C)C1=Nc2ccc(Cl)cc2C(c2ccccc2)=[N+]([O-])C1 was tested, and the growth was 96.3% (inactive). In the case of CC1(C)N=C(N)N=C(N)N1c1ccc(OCCCCOc2ccc(S(=O)(=O)F)cc2)c(Cl)c1, the growth is reported as 24.4% (inactive). With CN=C(NN)NN the growth was 121% (inactive). In the case of CC(/C=N/N=C(N)N)=N\N=C(N)N, the growth is reported as 78.1% (inactive). In the case of ClCCN(CCCl)c1nc(Cl)c(C2CC(c3ccc(Cl)cc3)=NN2c2cc(Cl)cc(Cl)c2)s1 (stereo not given), the growth is reported as 88.1% (inactive). With COC(=O)C(=[N+]=[N-])C(=O)OC the growth was 103% (inactive). For Cc1ccc(N)cc1[As]=[As]c1cc(N)ccc1C (stereo not given), the growth was -47.5% (active). With N#CC(C#N)=Cc1ccc2ccccc2c1 the growth was 106% (inactive). For COc1ccc(OC)c(/C=C(/C)[N+](=O)[O-])c1, the growth was 97.6% (inactive). Fc1ccc(C2=NN(c3ccccc3)C(c3sc(N(CCCl)CCCl)nc3Cl)C2)cc1 (stereo not given) was tested, and the growth was 95.6% (inactive). With CC[C@H](C)[C@H](NC(=O)Nc1ccccc1)C(=O)N(C)[C@H](C[C@@H](OC(C)=O)c1nc(C(=O)N[C@@H](Cc2ccccc2)C[C@H](C)C(=O)OC)cs1)C(C)C the growth was 45% (inactive). For CC(=O)O[C@H]1CC[C@H]2[C@@H]3CC[C@H]4CC=C(C)C[C@]4(C)[C@H]3CC[C@]12C, the growth was 101% (inactive). With CCC(C)[C@H]1O[C@]2(C=C[C@@H]1C)C[C@@H]1C[C@@H](C/C=C(\C)[C@@H](OC3C[C@H](OC)C(O[C@H]4C[C@H](OC)[C@@H](O)[C@H](C)O4)[C@H](C)O3)[C@@H](C)/C=C/C=C3\CO[C@@H]4[C@H](O)C(C)=C[C@@H](C(=O)O1)[C@]34O)O2 (stereo not given in full) the growth was 23.2% (inactive). For COc1ccc(NP2(=O)OCC(C)(N)CO2)cc1 (stereo not given), the growth was 105% (inactive). In the case of OC1(c2ccc(Cl)cc2Cl)c2ccccc2C2=NCCN21 (stereo not given), the growth is reported as 101% (inactive). For CNc1ccc(C(=O)CC(O)CCC(C)C2OC(=O)CC(O)CC(=O)CC(O)CC(O)CC(O)CC(O)CC3(O)CC(O)C(C(=O)OC)C(CC(O[C@@H]4O[C@H](C)[C@@H](O)[C@H](N)[C@@H]4O)/C=C/C=C/C=C/C=C/C=C/C=C/C=C/C2C)O3)cc1 (stereo not given in full), the growth was 41.8% (inactive). CC(C)(C)NCC(O)c1ccccc1Cl (stereo not given) was tested, and the growth was 27.8% (inactive). For c1ccc(CCN2CCCCC2Cc2ccccc2)cc1 (stereo not given), the growth was 111% (inactive). In the case of O1[As]2O[As]3O[As]1O[As](O2)O3, the growth is reported as -2.55% (active). With O=C(C(=O)N1CCCC1)c1cn(CCCCCn2cc(C(=O)C(=O)N3CCCC3)c3ccccc32)c2ccccc12 the growth was 93.5% (inactive). In the case of c1ccc(-c2ccc3ccccc3[o+]2)cc1, the growth is reported as 93.3% (inactive). O=C(NCc1ccc([N+](=O)[O-])cc1)Nc1ccc(S(=O)(=O)F)cc1 was tested, and the growth was 88.6% (inactive). In the case of Oc1ccc2c3c1O[C@H]1c4[nH]c5ccccc5c4C[C@@]4(O)C(C2)N(CC2CC2)CC[C@]314, the growth is reported as 106% (inactive). In the case of CC(C)Nc1ccc(Nc2ccccc2)cc1, the growth is reported as 33.7% (inactive). CC12CCC(=O)C=C1CCC1C2CCC2(C)C(C(=O)COC(=O)Cc3ccc(N(CCCl)CCCl)cc3)CCC12 (stereo not given) was tested, and the growth was 96.2% (inactive). CO[C@@H]([CH2][Hg][S]C#N)[C@@H]([CH2][Hg][S]C#N)OC was tested, and the growth was 100% (inactive). CCOC(=O)/C=C(\C)Nc1ccc(N/C(C)=C/C(=O)OCC)c2c1Oc1ccccc1O2 was tested, and the growth was 115% (inactive). In the case of O=C(CCF)c1ccc(O)cc1, the growth is reported as 96.2% (inactive). O=CN1N=C(c2ccccc2)CC1c1sc(N(CCCl)CCCl)nc1Cl (stereo not given) was tested, and the growth was 90.9% (inactive). In the case of NC(Cc1ccc(O)cc1)C(=O)N/N=C/c1ccc(N(CCCl)CCCl)cc1 (stereo not given), the growth is reported as 92.5% (inactive). For n1nc(-c2nonc2-c2nn[nH]n2)n[nH]1, the growth was 105% (inactive). For CCN1CC2(CN(CC)C1=S)C(=O)NC(=O)NC2=O, the growth was 107% (inactive). For Nc1c(Br)cc([N+](=O)[O-])cc1[N+](=O)[O-], the growth was 102% (inactive). In the case of CSc1ccccc1NP1(=O)OCC(C)([N+](=O)[O-])CO1 (stereo not given), the growth is reported as 97.1% (inactive). With ClCCN(CCCl)C(c1ccccc1)c1ccc(Cl)cc1 (stereo not given) the growth was 81.6% (inactive). In the case of CNC(=O)Oc1cccc(OC)c1, the growth is reported as 103% (inactive). COc1ccc(/C=C(/C(=O)N2CCCC2)c2cc(OC)c(OC)c(OC)c2)cc1N was tested, and the growth was 44.4% (inactive). CCN(CC)CCOc1c(C(C)C)cccc1C(C)C was tested, and the growth was 106% (inactive). CCCCn1cc(C(=O)/C(C#N)=C/c2cc3ccccc3nc2Cl)c2cc(OC)ccc21 was tested, and the growth was 90.3% (inactive).
